Source: PubChem BioAssay (National Center for Advancing Translational Sciences (NCATS))
In the library only some 2.6% were active in any assay of this set; here they are far more common.
Cruzain inh noDet – blocks cruzain activity in detergent-free assay; P25779; purified cruzain, Z-FR-AMC fluorescence, no detergent; Potency, µM, for the others: max response, negative = inhibition, hits mostly inhibitors; actives 2.3% (n = 200,000);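 also: plate controls were enzyme without inhibitor for no effect and buffer without enzyme for full effect; nearly all actives have a fitted effect of over 40% in size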
Target sequence (P25779 123-467 limits assumed): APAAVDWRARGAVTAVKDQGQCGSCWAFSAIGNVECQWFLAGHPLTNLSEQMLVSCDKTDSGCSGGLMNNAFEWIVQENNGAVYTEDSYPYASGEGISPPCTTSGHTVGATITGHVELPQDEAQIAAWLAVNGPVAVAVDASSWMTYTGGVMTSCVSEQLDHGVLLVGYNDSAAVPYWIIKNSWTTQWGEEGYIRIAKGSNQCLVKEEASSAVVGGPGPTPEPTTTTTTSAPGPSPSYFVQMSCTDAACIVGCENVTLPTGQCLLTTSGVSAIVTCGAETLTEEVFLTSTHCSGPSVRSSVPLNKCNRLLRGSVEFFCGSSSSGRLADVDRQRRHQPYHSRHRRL
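Purified cruzain at 1.5 nM, pre-incubated 15 min with compound at room temperature in 100 mM sodium acetate pH 5.5, 5 mM DTT, 0.00005% Triton X-100. Reaction started with 2 uM Z-FR-AMC; AMC fluorescence increase over 60 s gives rate.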
Cruzain inh Det – blocks cruzain activity in presence of Triton detergent. P25779. purified cruzain, Z-FR-AMC fluorescence, 0.01% Triton. Potency, µM, inactives show max response, negative = inhibition, most hits filed as inhibitors. actives 0.43% (n = 200,000). AID 1478;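 also: plate controls were neutral wells for no effect and buffer without enzyme for full effect; nearly all actives have a fitted effect of over 40% in size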
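Detergent-containing run (0.01% Triton X-100) in acetate buffer pH 5.5 with 5 mM DTT: enzyme at 1.5 nM final, 15 min compound preincubation at room temperature, then 2 uM Z-FR-AMC substrate. Activity taken as 60 s fluorescence increase at 360/450 nm.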
Active calls of the source: *. Calls follow the shape of the dose curve; as a rule, active = well fitted curve in the direction sought with a large enough effect; inconclusive = small, poorly fitted or top-dose-only effect, or another doubt; inactive = no such curve, though single readings can be large; an effect the other way counts as inactive or inconclusive. Potency is read from the fitted curve at half-maximal effect.

`COc1ccccc1C(=O)ON=C1c2ccccc2-c2ccccc21` gave Cruzain inh noDet inconclusive and Cruzain inh Det -7%.
For O=C(Nc1cnn(C23CC4CC(CC(C4)C2)C3)c1)c1cc(-c2ccccc2)on1 the results were Cruzain inh noDet inconclusive and Cruzain inh Det -7%.
O=C(Nc1ccc(Cl)c(C(F)(F)F)c1)c1ccc2c(c1)CCN2S(=O)(=O)c1ccccc1 was read as Cruzain inh noDet 25µM* and Cruzain inh Det 0%.
COc1ccc(-c2noc(-c3ccc(NC(C)c4ccccc4)c([N+](=O)[O-])c3)n2)cc1OC (stereo not drawn) was read as Cruzain inh noDet 13µM* and Cruzain inh Det -5%.
`CCCN(CCC)C(=O)Cn1c(=O)n(-c2ccc(OC)cc2OC)c(=O)c2c3c(sc21)CCC3` gave Cruzain inh noDet 1% and Cruzain inh Det -3%.
Screening CC(C)Oc1ccc(/C=N/NC(=O)C(CSCc2ccccc2)NC(=O)c2ccc([N+](=O)[O-])cc2)cc1 (stereo not drawn) returned Cruzain inh noDet 20µM* and Cruzain inh Det -3%.
`CCOc1ccc(/C=C/c2nc(C#N)c(NCc3ccc(OC)cc3)o2)cc1` gave Cruzain inh noDet 6% and Cruzain inh Det -2%.
For Cc1ccc(CNC(=O)C(=O)Nc2c3c(nn2-c2ccc(F)cc2)CSC3)cc1 the results were Cruzain inh noDet 13µM* and Cruzain inh Det -1%.
`C=CCSc1nnc(NC(=O)CSc2ccccn2)s1` gave Cruzain inh noDet -2% and Cruzain inh Det 1%.
For CC(C)n1c(=O)c2c(O)cc(=O)oc2c2ccccc21 the results were Cruzain inh noDet 25µM* and Cruzain inh Det 1%.
Brc1csc(CN2CCc3nc(Nc4ccccc4)ncc3C2)c1 was read as Cruzain inh noDet inconclusive and Cruzain inh Det -9%.
Screening Cc1ccc(C(=O)NCC(=O)OCC(=O)Nc2cc(C)c(C)cc2[N+](=O)[O-])cc1 returned Cruzain inh noDet 10µM* and Cruzain inh Det 8.9µM*.
COc1cccc2c1cc1c(=O)n(CC(=O)N3CCN(c4cccc(C(F)(F)F)c4)CC3)nc(C)n12 was read as Cruzain inh noDet -4% and Cruzain inh Det -1%.
`CCc1nc2ccccc2n1CCCCOc1ccccc1C` gave Cruzain inh noDet 12% and Cruzain inh Det -7%.
`CC(Nc1oc(-c2ccccc2)nc1-c1cccc2ccccc12)c1ccccc1` (stereo not drawn) gave Cruzain inh noDet -28% and Cruzain inh Det -2%.
COc1cc(C2Oc3nc(SC)nnc3-c3ccccc3N2C(C)=O)cc(Cl)c1OC (stereo not drawn) was read as Cruzain inh noDet 6% and Cruzain inh Det -7%.
Screening CN(C)CCNc1nc(-c2ccco2)c2c(c1C#N)CC(C)(C)OC2 returned Cruzain inh noDet 4% and Cruzain inh Det -5%.
For Cc1ccc(S(=O)(=O)C(CNC(=O)C(=O)NCc2ccc(Cl)cc2)c2ccco2)cc1 (stereo not drawn) the results were Cruzain inh noDet 6% and Cruzain inh Det -2%.
`Cc1ccc(CN(C(=O)COc2c(C)cccc2C)C2CCS(=O)(=O)C2)o1` (stereo not drawn) gave Cruzain inh noDet 1% and Cruzain inh Det -5%.
For O=C(Nc1ccc(Cl)c(Cl)c1)Nc1nc(-c2ccccc2)cs1 the results were Cruzain inh noDet 10µM* and Cruzain inh Det -2%.
`Cc1ccc(C)c(NC(=O)c2cc3c([nH]c4ccccc43)c(C)n2)c1` gave Cruzain inh noDet 7.9µM* and Cruzain inh Det 8%.
For COc1ccc(C(=O)C2CN(c3ccccc3)CC2c2ccc(Cl)cc2)cc1 (stereo not drawn) the results were Cruzain inh noDet 16µM* and Cruzain inh Det 6%.
Screening Cc1ccc(CNC(=O)/C=C/c2c(Cl)cccc2Cl)cc1 returned Cruzain inh noDet 25µM* and Cruzain inh Det 0%.
Screening COc1ccc(-c2nc(CNC(=O)Nc3ccccc3)c(C)o2)cc1 returned Cruzain inh noDet 1% and Cruzain inh Det -2%.
CCc1ccc(NS(=O)(=O)c2ccc3[nH]cc(C(=O)NCCc4ccccc4)c(=O)c3c2)cc1 was read as Cruzain inh noDet 7.9µM* and Cruzain inh Det -1%.
For Cc1cc(C)c2c(c1)/C(=N/NC(=S)Nc1ccc(F)cc1)CCC2 the results were Cruzain inh noDet 16µM* and Cruzain inh Det -9%.
BrC(Br)C(Br)Br was read as Cruzain inh noDet 10% and Cruzain inh Det -5%.
`CCOC(=O)c1c(NC(=O)CS(=O)(=O)c2ccc(Cl)cc2)sc2c1CCCC2` gave Cruzain inh noDet 5% and Cruzain inh Det -1%.
For Cc1nn(CC(=O)NCc2ccccc2Br)c(=O)c2cc3occc3n12 the results were Cruzain inh noDet 11% and Cruzain inh Det 0%.
N#Cc1cccc(-c2cncnc2-n2ccnc2)c1 was read as Cruzain inh noDet -5% and Cruzain inh Det 7%.
Screening CSc1nc2n(n1)C(c1cccc(F)c1)C(C(=O)Nc1ccc(C)cc1C)=C(C)N2 (stereo not drawn) returned Cruzain inh noDet 10µM* and Cruzain inh Det 8%.
CCOc1ccccc1C(=O)NCc1ccc2c(c1)OCO2 was read as Cruzain inh noDet -8% and Cruzain inh Det 2%.
